Here are results for 30 compounds from PubChem BioAssay (NCI).

The panel holds about 83,000 compounds, 20% with a hit somewhere; the sample as a whole holds those more often.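 A percent growth of 40 corresponds to 60% growth inhibition; 0 means no net growth; -100 means all cells died. Active threshold: below 10.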 Unmarked numbers belong to inactive results. Active and inactive are the calls of the source.

Common to all, as to assay: NCI-60 one-dose screen, 48 h (100 = growth as untreated, 0 = no growth, -100 = all killed)
Conditions in all cases: 10 µM unless noted

The subject of experiment [1] is NCI/ADR-RES ovarian.
In experiment [2] the test system is T-47D breast.
Experiment [3] concerns BT-549 breast.
Experiment [4] has as its system SW-620 colon.
For experiment [5], the system named is MCF7 breast.
For experiment [6], the system named is HCT-116 colon.
The subject of experiment [7] is HCC-2998 colon.
For experiment [8], the system named is KM12 colon.
For experiment [9], the system named is MDA-MB-435 melanoma.

On to `CCCCCCCOC(C(=O)OCCN(CC)CC)(c1ccccc1)c1ccccc1`, for which the growth is 97.8% in [1]; 86% in experiment [2]; 88.3% in experiment [3]; 77.3% in experiment [4]; 115% in [5]; 58% in [6]. In addition, the results for the growth in experiment [7] and in [8] were 88.5% and 78.4%, respectively.

With `CC[C@H](C)[C@H](NC(=O)[C@H]1CCCCN1C)C(=O)N(C)[C@H](C[C@@H](O)c1nc(C(=O)N[C@@H](Cc2ccccc2)C[C@H](C)C(=O)O)cs1)C(C)C`, the growth in [1] was 109%; in experiment [2] it was 81.5%; in experiment [3], 88.5%; in [4], 58.6%; in experiment [5], 29.9%; in [6], 77.7%. Besides, the growth in experiment [7] is 99.9%; in experiment [8] it was 72.7%.

Consider `CSc1nc(Cl)cc(N2CC2)n1`, for which the growth in experiment [1] was 119%; in experiment [2], 108%; in experiment [3] it was 111%; in experiment [4], 105%; in experiment [5] it was 105%; in experiment [6], 105%. Moreover, the growth in experiment [7] was 138%; in experiment [8] it was 111%.

On to `COC[C@@H]1C[C@@]2(C)[C@@H](CC[C@@H]3[C@@H]2CC[C@@]2(C)[C@H]3CC[C@]2(C)O)CC1=O`, for which the growth was 101% in experiment [1]; 88.2% in [2]; 89.1% in experiment [3]; 110% in experiment [4]; 92.7% in [5]; 96% in experiment [6]. Moreover, the growth in experiment [7] was 94.9%; in experiment [8] it was 101%.

As for `Nc1c(F)cc(-c2nc3cc(F)ccc3[se]2)cc1F`, the growth in experiment [1] is 94.6%; in [2], 5.78% (active); in [3], 78.9%; in [4], 95.2%; in [5] it was 2.27% (active); in [6], 37.1%. Further, the figures for the growth in experiment [7] and in experiment [8] were -44.5% (active) and 42.5%, respectively.

`Nc1ccc2c(c1)oc1ccccc12`: the growth in experiment [1] was 95.1%; in [2] it was 97%; in experiment [3], 97.9%; in experiment [9], 94.7%; in experiment [5], 83.2%; in experiment [6], 99.8%. For the same compound, the growth is 97.6% in [7] and 106% in experiment [8].

As for `CCOC(=O)[C@@H](C)C[C@H](Cc1ccccc1)NC(=O)c1csc([C@@H](C[C@H](C(C)C)N(C)C(=O)[C@H](CCC(C)C)NC(=O)[C@H]2CCCCN2C)OC(C)=O)n1`, the growth in experiment [1] was 4.75% (active); in experiment [2], 64.9%; in experiment [3], -24.5% (active); in [4], 25.4%; in [7], 10%; in [8], 13.9%.

For the compound `O=C1CC2(CC3(Cl)C(Cl)=C(Cl)C2(Cl)C3(Cl)Cl)C(=O)O1` (stereo not drawn), the growth in [1] was 101%; in experiment [2], 99.6%; in experiment [3] it was 107%; in experiment [4], 113%; in experiment [5] it was 99.4%; in experiment [6], 91.1%. Besides, the growth was 102% in experiment [7] and 106% in [8].

Consider `C[C@]12CC[C@H]3[C@@H](CC4SC(N)=NC45C/C(=N/NC(N)=O)CC[C@]35C)[C@@H]1CCC2=O` (stereo partly drawn), for which the growth in experiment [1] was -5.32% (active); in experiment [2] it was -21% (active); in experiment [3], 107%; in experiment [4], -59.2% (active); in [5], -55.6% (active); in experiment [6], 6.35% (active). For the same compound, the growth in [7] is 63.9%; in [8] it was 20.5%.

As for `O=C1Nc2ccccc2C2c3cccn3-c3ccccc3CN12` (stereo not drawn), the growth was 20.9% in experiment [1]; 27.7% in [2]; 50.7% in experiment [3]; 24.5% in [4]; 38.8% in experiment [5]; 41.7% in experiment [6]. The values for the growth in experiment [7] and in experiment [8] were 71.1% and 30.3%, respectively.

For `CS(=O)(=O)CCN1CC2CCCC(C2)C1`, the growth in experiment [1] is 105%; in experiment [2], 102%; in [3], 92.5%; in experiment [4], 111%; in experiment [5], 92.3%; in experiment [6], 94.7%. Also, the growth in experiment [7] was 99.5%; in [8] it was 111%.

With `COc1cc2c(cc1OCCCn1c(-c3ccccn3)nc3ccccc31)N=C[C@@H]1CCCN1C2=O`, the growth in experiment [1] was 3.97% (active); in [2], 35.4%; in experiment [3] it was -17.1% (active); in experiment [4] it was 0.272% (active); in [5] it was 1.32% (active); in experiment [6], -14.4% (active). The growth in [7] is 2.04% (active); in [8], -31.7% (active).

Regarding `CCCCCC1(CCBr)C(=O)NC(=O)NC1=O`, the growth in experiment [1] is 121%; in experiment [2], 106%; in experiment [3] it was 90.5%; in experiment [4], 101%; in experiment [5] it was 97.5%; in [6], 106%. Moreover, the values for the growth in [7] and in [8] were 115% and 109%, respectively.

In the case of `COc1ccc(/C(C)=C(\c2ccc(OCCN3CCOCC3)cc2)c2ccc(OC(=O)Cc3ccccc3)cc2)cc1`, the growth in [1] is 102%; in experiment [2] it was 65.4%; in [3] it was 108%; in [4] it was 111%; in experiment [5] it was 71.7%; in experiment [6] it was 104%. For the same compound, the growth in experiment [7] was 102%; in [8] it was 103%.

For `C/C=C(\C)C(=O)O[C@@H]1C(O)[C@H]2OC(COC(=O)CCC(=O)CCCCCC[C@H](CCCCC)O[C@@H]3OC(C)[C@H](OC(C)=O)C(O)[C@H]3O2)[C@H]1OC(=O)/C=C/c1ccccc1` (stereo partly drawn), the growth in experiment [1] is 38.5%; in experiment [2], -6.33% (active); in experiment [3], 22.1%; in [4] it was 24.6%; in [5] it was 17.6%; in [6], 8.86% (active). For the same compound, the growth is 39.3% in [7] and 16.4% in [8].

`CC[C@H](C)[C@H](NC(=O)[C@H]1CCCCN1C)C(=O)N(C)[C@H](C[C@@H](OC(C)=O)c1nc(C(=O)N[C@@H](Cc2ccccc2)C[C@H](C)C(=O)OC)cs1)C(C)C`: the growth is -4.28% (active) in experiment [1]; 81% in experiment [2]; -35.7% (active) in [3]; 45.4% in [4]; 12.9% in experiment [5]; 4.25% (active) in experiment [6]. Also, the figures for the growth in [7] and in [8] were 10.8% and 2.43% (active), respectively.

Consider `Cc1cc(N(CCCl)CCCl)ccc1/C=N\NC(=O)c1ccncc1`, for which the growth is 80.5% in experiment [1]; 54.4% in experiment [2]; 75.1% in experiment [3]; 62% in [5]; 78.8% in experiment [6]; 107% in experiment [7]. Further, in experiment [8], the growth is 95.6%.

`CCCC[C@H](NC(=O)[C@H]1CCCN1C)C(=O)N(C)[C@H](C[C@@H](OC(C)=O)c1nc(C(=O)N[C@@H](Cc2ccccc2)C[C@H](C)C(=O)OCC)cs1)C(C)C`: the growth is 7.13% (active) in [1]; 54.4% in [2]; -21.7% (active) in experiment [3]; -28.6% (active) in [9]; 22.1% in [4]; 14.2% in experiment [7]. Besides, the growth in experiment [8] was 13.6%.

With `COC(=O)[C@@H](C)C[C@H](Cc1ccccc1)NC(=O)c1csc([C@@H](C[C@H](C(C)C)N(C)C(=O)[C@H](C)NC(=O)[C@H]2CCCCN2C)OC(C)=O)n1`, the growth is 87.6% in [1]; 41.9% in experiment [2]; 47.6% in experiment [3]; 18.4% in [4]; 33.8% in experiment [7]; 22.4% in experiment [8].

Turning to `COP(=S)(N1CC1)N1CC1`, the growth is 103% in [1]; 94.8% in experiment [2]; 118% in [3]; 103% in experiment [4]; 102% in [5]; 109% in experiment [6]. For the same compound, the values for the growth in experiment [7] and in experiment [8] were 105% and 116%, respectively.

Turning to `O[C@H](CN1CC1)[C@@H](O)CN1CC1`, the growth in [1] is 56.3%; in [2], 48%; in [3] it was 81.9%; in [4] it was 64.4%; in experiment [5] it was 41.7%; in [6], 66.3%. Also, the results for the growth in [7] and in experiment [8] were 97% and 91.5%, respectively.

With `ClCCN(CCCl)c1ccc(-n2cnc3c(Cl)ncnc32)cc1`, the growth was 61% in experiment [1]; 41.1% in experiment [2]; 46.9% in experiment [9]; -73.8% (active) in experiment [4]; 25.7% in experiment [5]; 33.6% in [6]. The growth in [7] is 82.6%; in [8], 46.3%.

Take `Nc1ccc(Cl)cc1`: the growth in [1] was 99.5%; in experiment [2], 94.6%; in [9] it was 105%; in experiment [4], 103%; in [5], 98.2%; in experiment [6] it was 95.9%. Moreover, the growth in experiment [7] was 106%; in [8], 102%.

Consider `C[C@@H]1CCC2[C@@H](C)[C@H](OC(=O)CCC(=O)NCCNC(=O)Cc3cc(=O)oc4cc(N(C)C)ccc34)O[C@@H]3O[C@]4(C)CC[C@@H]1C23OO4` (stereo partly drawn), for which the growth is 16.6% in experiment [1]; 41% in experiment [2]; 19.2% in experiment [9]; 25.3% in [4]; 35.9% in experiment [5]; 10.1% in experiment [6]. The growth was 50.2% in experiment [7] and 22.2% in experiment [8].

As to `O=[As](O)(O)c1ccccc1[As](=O)(O)O`, the growth in [1] was 104%; in experiment [3] it was 116%; in experiment [9] it was 98.8%; in experiment [4], 112%; in experiment [5] it was 98%; in experiment [6] it was 107%. The growth was 101% in experiment [7] and 105% in [8].

For the compound `CNCc1cccnc1`, the growth is 104% in experiment [1]; 124% in [3]; 95.9% in [9]; 107% in experiment [4]; 105% in [5]; 107% in experiment [6]. Further, the growth in experiment [7] was 96.6%; in [8] it was 104%.

Turning to `O=[N+]([O-])c1ccc([Se]C2CCCCC2Cl)c([N+](=O)[O-])c1` (stereo not drawn), the growth in experiment [1] was 79%; in experiment [3], 60.8%; in experiment [9], 55.3%; in experiment [4], 106%; in experiment [5], 91.4%; in [6], 46.6%. Besides, in [7], the growth was 98.8%.

As to `CC[C@H](C)[C@@H]([C@@H](CC(=O)N1CCC[C@H]1[C@H](OC)[C@@H](C)C(=O)N[C@H](C)[C@@H](O)c1ccccc1)OC)N(C)C(=O)[C@@H](NC(=O)[C@@H](NC)C(C)C)C(C)C`, the growth is -2.45% (active) in experiment [1]; 6.48% (active) in experiment [3]; 2.42% (active) in experiment [9]; 32.8% in experiment [4]; 15.3% in experiment [5]; 7.3% (active) in [6]. The growth in experiment [7] is 9.29% (active); in experiment [8], 15.3%.

As for `O=C1C2C(C(=O)[N]1[Hg][c]1cccs1)C1(Cl)C(Cl)=C(Cl)C2(Cl)C1(Cl)Cl` (stereo not drawn), the growth in [1] is 21%; in experiment [3] it was -1.18% (active); in [9] it was 7.41% (active); in [4], -40.4% (active); in experiment [5], -13.1% (active); in experiment [6], -31.9% (active). The figures for the growth in experiment [7] and in experiment [8] were 49.7% and 87.3%, respectively.

`CCOC(=O)CCN(C)C1=Nc2ccc(Cl)cc2C(c2ccccc2)=[N+]([O-])C1`: the growth was 104% in experiment [1]; 88.9% in [3]; 115% in [9]; 104% in experiment [4]; 97.1% in [5]; 112% in experiment [6]. For the same compound, the growth is 102% in experiment [7] and 104% in [8].
